D2 PAM-1: positive allosteric modulators of human D2 dopamine receptor; P14416; DiscoveRx D2 beta-arrestin cells, luminescence, 90 min; 100% = 57 uM dopamine signal; potentiation, % (no concentration beside the values); actives 0.23% (n = 360,000); in the data active = potentiation above about 50%; inconclusive = mostly about 30% to 49%
Target sequence (P14416 whole entry, looked up): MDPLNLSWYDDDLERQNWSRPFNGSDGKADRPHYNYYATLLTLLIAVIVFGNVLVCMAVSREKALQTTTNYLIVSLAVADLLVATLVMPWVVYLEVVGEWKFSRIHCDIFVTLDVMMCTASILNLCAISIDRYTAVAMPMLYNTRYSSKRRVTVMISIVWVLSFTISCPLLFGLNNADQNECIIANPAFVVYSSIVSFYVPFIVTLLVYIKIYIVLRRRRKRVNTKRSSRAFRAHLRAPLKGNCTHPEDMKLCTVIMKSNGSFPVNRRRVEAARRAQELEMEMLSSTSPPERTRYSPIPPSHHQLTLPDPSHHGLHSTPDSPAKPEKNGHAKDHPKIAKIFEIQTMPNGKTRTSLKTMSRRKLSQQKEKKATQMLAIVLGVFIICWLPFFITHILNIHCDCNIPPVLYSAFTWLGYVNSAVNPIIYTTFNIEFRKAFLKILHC
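PathHunter D2 cells, attached overnight at 37 deg C, received compound in DMSO plus dopamine at EC20 (50 nM final) for 90 min at 37 deg C. Beta-arrestin recruitment was read as luminescence after 1 h with detection reagent at ambient temperature.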
D2 ag-1: agonists of human D2 dopamine receptor (beta-arrestin); P14416; DiscoveRx PathHunter D2 beta-arrestin, luminescence, 90 min; 100% = 57 uM dopamine signal; activation, % (test concentration not listed); actives 0.084% (n = 360,000); AID 624465; in the data active = activation above about 40%; inconclusive = between about 15% and that limit
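Agonist mode: compounds alone added to overnight-plated D2 PathHunter cells for 90 min at 37 C, with 57 uM final dopamine (EC100) defining full response. Beta-arrestin recruitment detected by chemiluminescent reagent, read after 1 h at ambient temperature.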
D2 antagonist: antagonists of human D2 dopamine receptor. HEK293 TREx D2 cells, calcium flux, dopamine EC80. actives 2% (n = 340,000). inhibition, % at 10 µM. AID 485344. P14416; in the data active = inhibition above about 30%; inactive = below that, where a call was filed; also: 0% is about no effect
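Inhibition of EC80 dopamine-driven calcium flux, recorded kinetically, defines activity here; cells are a tetracycline-induced HEK293 T-REx line expressing force-coupled D2.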
D2 ag-2: activates the human D2 dopamine receptor. activation, % at 2 µM. actives 0.53% (n = 340,000). HEK293 T-REx D2 cells, calcium flux agonist mode. AID 485358. P14416;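 active = activation over 3 SD above normal in the single-dose calcium agonist read, cut at about 30% in these data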; also: 0% is about no effect
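Tetracycline-induced HEK293 T-REx cells with force-coupled D2 receptor, plated overnight at 30 C, loaded with no-wash calcium dye. After a 10 s baseline, compound was pin-added and calcium flux read kinetically for 180 s; calcium rises flagged agonists.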
D2 PAM-2: positively modulates the human D2 dopamine receptor allosterically | P14416 | HEK293 T-REx D2, calcium flux, EC20 dopamine potentiation | potentiation, % at 10 µM | actives 0.34% (n = 340,000) | AID 485347;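 active = potentiation over 3 SD above the plate norm, cut at about 30% in these data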; also: 0% is about no effect
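Tetracycline-induced HEK293 T-REx cells force-coupled to calcium signalling expressed D2; compounds were pin-added after a 10 s baseline, read kinetically 180 s, then an EC20 dopamine challenge followed with a further 180 s calcium read.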
The depositor's hits bear a star; ? = inconclusive; · = no result shown. Only some compounds are listed: those with a hit (about 2.4% of all), similar ones and a draw of the others.

SMILES | D2 PAM-1 | D2 ag-1 | D2 antagonist | D2 ag-2 | D2 PAM-2
NC(=O)CCCCC(=O)OCCCc1cccs1 | -1 | 3 | 0 | -1 | 31*
Cc1cc(F)ccc1S(=O)(=O)N1CCCOC1CNC(=O)C(=O)NCCCN1CCOCC1 (stereo not given) | -23 | 3 | 20 | 32* | -7
Cc1nc2ccccc2n1CCc1nc2c3ccccc3nc(SCc3ccccc3F)n2n1 | · | · | · | · | 6
Cc1ccc(F)c(S(=O)(=O)NC(=O)C2(C)CCN2C(=O)c2cccc3ccccc23)c1 (stereo not given) | 62* | ? | · | · | ·
N#Cc1c(F)cccc1N1CCN(Cc2ccc3c(c2)OCO3)CC1 | -19 | -4 | 85* | 7 | -35
O=C(OCc1ccccc1F)c1ccc(-c2nnn(Cc3ccccc3)n2)cc1 | · | · | · | -1 | 5
C/C(=N\NC(=O)c1c(Cl)c(C)nn1C)c1cccc(NC(=O)c2cccc(F)c2)c1 | -22 | -4 | 49* | 0 | -16
OC1(c2ccccc2)CCN(Cc2ccccc2)C2CCCCC21 (stereo not given) | -37 | -6 | 38* | 2 | -27
CCc1ccc(S(=O)(=O)c2cn(C)c3cc(N4CCC(C)CC4)c(F)cc3c2=O)cc1 | · | · | · | 0 | -5
COc1ccc([N+](=O)[O-])cc1NC(=S)NC(NC(=O)C(c1ccccc1)c1ccccc1)C(Cl)(Cl)Cl (stereo not given) | -23 | 1 | 71* | 0 | -19
Cc1cccc(Cc2c(C)nc3nc(SCC(=O)NCc4ccccc4)nn3c2C)c1 | · | · | · | 0 | -3
Cc1cccc(C)c1N1C(=O)CC(N(O)c2ccccc2)C1=O (stereo not given) | 51* | 7 | -19 | -1 | -5
CCOCCn1ccc2c(OCC(=O)Nc3ccc(C(N)=O)cc3)cccc2c1=O | · | · | · | 2 | 0
Cc1cccnc1NC(=O)CCc1c[nH]c2ccccc12 | 1 | 1 | 31* | 0 | 5
CCOc1cccc(CN2CCCC(C(=O)c3cc(Cl)ccc3OC)C2)c1O (stereo not given) | -22 | 2 | 66* | 1 | -20
CCC(=O)Nc1ccc2c(c1)nc(CCN1CCC(C)CC1)n2C | -13 | -4 | 14 | 0 | -1
Cc1cccc(NC(=S)N2CCN(c3ccccn3)CC2)c1 | 11 | 1 | -11 | 2 | 2
COCc1cc(=O)n2[nH]c(SC)nc2n1 | -3 | 0 | 5 | 0 | 36*
COc1ccc2c(C(=O)CN3CCN(c4ccccc4)CC3)c[nH]c2c1 | -14 | 10 | 41* | 56* | -15
O=C(NC1CC2CCC(C1)N2Cc1ccccc1)c1ccccc1Br (stereo not given) | -82 | 1 | 67* | 0 | -22
CCOC(=O)Cc1csc(NC(=O)c2cccc(OC)c2)n1 | 8 | -3 | 7 | 0 | 3
CCN(CC(=O)NCc1ccc(Cl)cc1)C(=O)COc1cccc(C(F)(F)F)c1 | -12 | -4 | -17 | 0 | 4
COc1ccc(NC2c3ccccc3C(=O)N2c2ccccn2)cc1 (stereo not given) | 2 | -2 | 41* | -1 | -4
COC(=O)c1ccc(C(=O)OC)c(NC(=O)CSCc2ccccc2Br)c1 | 0 | -1 | 45* | 0 | -1
CCOC(=O)c1c(C)oc2c1c(C(c1cccnc1)N1CCCCC1)c(O)c1ccccc12 (stereo not given) | 102* | ? | -2 | 0 | -3
SMILES | D2 PAM-1 | D2 ag-1 | D2 antagonist | D2 ag-2 | D2 PAM-2
O=C1/C(=C\c2ccco2)SC(=S)N1c1ccccc1 | -6 | 3 | 47* | -1 | 0
O=C(Nc1ccc(S(=O)(=O)N2CCCCC2)cc1)c1ccc(CN2CCOCC2)cc1 | -9 | 2 | · | · | 42*
COc1ccc(N2CCN(Cc3cc(=O)c(OCC(=O)Nc4ccccc4)co3)CC2)cc1 | 0 | -3 | 10 | 0 | 2
Cc1cc(C)nc(N2CCCC(C(=O)NCc3ccc4c(c3)OCO4)C2)n1 (stereo not given) | -5 | -6 | -5 | -1 | 1
Cc1c[nH]c2cccc(OCC(CNC(C)(C)C)OC(=O)c3ccccc3)c12 (stereo not given) | -18 | -4 | 70* | 0 | -19
Cc1ccc(NC(=O)N2CCN(c3nnc(C)c4c(C)n(-c5ccccc5)nc34)CC2)cc1Cl | · | · | · | 2 | -1
CCOC(=O)c1c(C)oc2c1c(C(c1ccncc1)N1CCOCC1)c(O)c1ccccc12 (stereo not given) | 69* | 8 | -7 | 0 | ·
CN(Cc1ccccc1)C(=C(Cl)Cl)C(=C1NCCN1)[N+](=O)[O-] | -9 | -3 | 34* | 1 | -9
Cc1ccc(CNC(=O)c2nnn(-c3cccc(C)c3)c2N)cc1 | -7 | -2 | · | · | ·
N#CCCN1CCN(Cc2cc(-c3ccccc3)ccc2O)CC1 | -10 | -1 | 65* | 0 | -30
CCOC(=O)/C(=C\c1ccc(OC)c(OC)c1)C(=O)c1cccnc1 | -5 | -2 | 2 | 3 | 40*
CCN(CC)CCOc1nnc(-c2ccc(C)cc2)c2ccccc12 | -12 | -4 | 36* | 0 | 6
O=C(NC1CC1)C1CCN(S(=O)(=O)c2ccc(Cl)cc2)CC1 | -5 | 1 | 32* | 0 | 6
O=C(O)CCSc1nc(C(F)(F)F)cc(=O)n1-c1ccccc1 | -9 | -2 | 33* | 0 | 7
O=C(NCc1cccc(Br)c1)c1cnn(-c2ccc(F)cc2)c1-n1cccc1 | · | · | · | · | 6
CCn1c(C(=O)NCc2ccc(C)cc2)cc2sc(Cl)cc21 | · | · | · | · | 2
Cc1nn2c(C)c(C(=O)NCc3cccc(Br)c3)cnc2c1-c1ccccc1 | · | · | · | · | -8
COc1ccc(NC(=O)c2ccc(-c3cccc(Cl)c3C)o2)cc1 | · | · | · | 0 | -8
O=C(/C=C/c1cccc([N+](=O)[O-])c1)OC1CCCCC1=O (stereo not given) | -4 | -5 | 31* | 2 | 1
COc1ccc(Nc2cc(C(=O)NCCCN(C)Cc3ccccc3)c3ccccc3n2)cc1OC | · | · | · | -1 | -13
Cc1ccc2c(=O)cc(C(=O)Nc3sc4c(c3C(=O)NCC3CCCO3)CCCC4)oc2c1C (stereo not given) | · | · | · | 0 | -8
O=C(CS(=O)(=O)Cc1ccccc1)Nc1ccc(Cl)cn1 | -8 | -2 | 52* | 1 | 0
CCOc1ccc2noc3c2c1C(=O)c1ccccc1-3 | 5 | 2 | · | · | ·
CCCCC1(C)OC(=O)C(=Cc2ccc(-c3ccc(Cl)c(C(=O)O)c3)o2)C(=O)O1 (stereo not given) | 8 | 0 | 42* | -2 | -3
CCOC(=O)C1CCN(C(=O)CN(c2ccc3c(c2)OCO3)S(C)(=O)=O)CC1 | -16 | -2 | 45* | 1 | 1
Oc1nc(Nc2ccc(F)cc2)sc1/C=C1\C=Nc2ccccc21 | -17 | 0 | 9 | -1 | -7

Compound activity: PubChem, National Center for Advancing Translational Sciences (NCATS)
